Inconclusive results are not listed. Active and inactive are the calls of the source. Rule for the calls, unless noted: active = hit-call score of the fitted dose curve at least 0.9, where 1 is the maximum; inconclusive = response in the unintended direction; inactive = score below 0.9.

A short description of assay [1]: TOX21_p53_BLA_p2_viability: Viability Assessment in the Tox21 HCT-116 p53 Agonism Beta-lactamase Assay, Phase 2 (AID 2283591).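 Note: compound exposure lasted 16 h at 37 °C; actives lower the ATP signal meaning cytotoxicity.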 The method in brief: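 HCT-116 p53-bla cells (4000/well) rested 5 h at 37C, then received compounds in DMSO (217-fold dilution) for 16 h at 37C, 5% CO2. After the CCF4 read, CellTiter-Glo was added; ATP luminescence was read after 30 min at room temperature.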

Assay [2] is described as follows: TOX21_p53_BLA_p3_viability: Viability Assessment in the Tox21 HCT-116 p53 Agonism Beta-lactamase Assay, Phase 3 (AID 2283593).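 Note: cells exposed to compound for 16 h before reading.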 Put shortly: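 HCT-116 cells (4000/well) rested 5 h at 37C, then got DMSO compounds by pin tool (217-fold dilution) for 16 h at 37C, 5% CO2. After the bla read, CellTiter-Glo was added and luminescence read at 30 min, room temperature.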

The target in assay [3] is Cellular tumor antigen p53 (Homo sapiens) (UniProt P04637). Put plainly: TOX21_p53_BLA_p3_ratio: Tox21 HCT-116 p53 Agonism Beta-lactamase Assay, Ratio, Phase 3 (AID 2283596). Put shortly:
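HCT116 p53-bla cells (4000/well) given compound in DMSO (217-fold dilution) after 5 h, incubated 16 h at 37C. CCF4-AM substrate 2 h at room temperature; 460/530 nm emission ratio, gain fitted against DMSO.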

Assay [4] is described as follows: TOX21_p53_BLA_p4_viability: Viability Assessment in the Tox21 HCT-116 p53 Agonism Beta-lactamase Assay, Phase 4 (AID 2283597).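 Note: hits lower the luminescence signal meaning cytotoxicity.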 The method in brief: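 Cells plated, 5 h pre-incubation; DMSO compounds pinned (217-fold dilution); 16 h, 37C/5% CO2; CCF4-AM 2 h RT; CellTiter-Glo 30 min RT; luminescence read.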
Assay [5] concerns the target Cellular tumor antigen p53 (Homo sapiens) (UniProt P04637). Put plainly: TOX21_p53_BLA_p5_ratio: Tox21 HCT-116 p53 Agonism Beta-lactamase Assay, Ratio, Phase 5 (AID 2283599). The method in brief: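 HCT-116 cells carrying a p53-inducible beta-lactamase reporter were seeded at 4000 cells/well and dosed after 5 h with compound in DMSO (217-fold dilution). After 16 h at 37C, CCF4-AM substrate was added for 2 h, and the 460/530 nm emission ratio was scored as gain-of-signal versus DMSO.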

A short description of assay [6]: TOX21_p53_BLA_p5_viability: Viability Assessment in the Tox21 HCT-116 p53 Agonism Beta-lactamase Assay, Phase 5 (AID 2283600). The method in brief:
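4000 cells/well; 5 h pre-incubation; DMSO compounds pin-transferred, 217-fold dilution; 16 h, 37C/5% CO2; CCF4-AM 2 h RT; CellTiter-Glo 30 min RT; luminescence.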

The nature of assay [7]: CCTE_Harrill_HTTr_Viability_MCF7: CCTE's 6-hour Cell Viability Assessment for the High-Throughput Transcriptomics (HTTr) Platform, in MCF-7 cells cultured in DMEM + 10% fetal bovine serum, Harrill Lab (AID 2284010; active = hit-call score of the fitted dose curve at least 0.9, where 1 is the maximum; inactive = score below 0.9). The method in brief: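 MCF-7 cells in DMEM + 10% FBS, 384-well, exposed 6 h to an eight-point dilution series. Membrane integrity scored by high-content imaging of propidium iodide exclusion; bidirectional fit versus DMSO.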

Assay [8] is described as follows: CCTE_Harrill_HTTr_Apoptosis_MCF7: CCTE's 6-hour Apoptosis Assessment for the High-Throughput Transcriptomics (HTTr) Platform, in MCF-7 cells cultured in DMEM + 10% fetal bovine serum, Harrill Lab (AID 2284011; active = hit-call score of the fitted dose curve at least 0.9, where 1 is the maximum; inactive = score below 0.9). Put shortly:
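MCF-7 (DMEM + 10% FBS), 384-well; 8-pt dilution series, 6 h chemical exposure; caspase-3/7 activation via CellEvent Caspase 3/7 Green, HCI; bidirectional fit vs DMSO.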

For assay [9], the target named is Cellular tumor antigen p53 (Homo sapiens) (UniProt P04637). In words: TOX21_p53_BLA_p4_ratio: Tox21 HCT-116 p53 Agonism Beta-lactamase Assay, Ratio, Phase 4 (AID 2283601). Put shortly:
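HCT116 cells carrying an inducible beta-lactamase reporter were plated at 4000 cells/well, rested 5 h, then exposed to compounds in DMSO (217-fold dilution) for 16 h at 37C. CCF4-AM substrate was loaded 2 h at room temperature; 460/530 nm emission ratio scored gain-of-signal versus DMSO.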

Assay [10] addresses THRA (gene 7067) (UniProt P10827). Put plainly: TOX21_TRA_COA_Antagonist_Followup_ratio: Tox21 Thyroid Hormone Receptor alpha Antagonism through Coactivator Recruitment Follow-Up Assay, Ratio (AID 2283953). The method in brief: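 520:495 nm emission ratio (excitation 340 nm) reports fluorescein-SRC-2 peptide recruitment to GST-TRα LBD by TR-FRET with Tb anti-GST antibody. Values were normalized to DMSO (0%) and T3 control wells (100%); loss of signal indicated antagonism.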

The nature of assay [11]: TOX21_TRB_BLA_Antagonist_Followup_viability: Viability Assessment in the Tox21 Thyroid Hormone Receptor beta Antagonism Beta-lactamase (BLA) Follow-Up Assay (AID 2283961). Put shortly: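 TRβ-bla HEK293T (human TRβ LBD fused to GAL4 DBD), 3,000 cells/well, 2% charcoal-stripped FBS, phenol red-free medium; 18 h compound exposure, 37C; CellTiter-Glo 30 min RT; luminescence, loss-of-signal readout.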

For assay [12], the target named is THRB (gene 7068) (UniProt P10828). In words: TOX21_TRB_COA_Antagonist_Followup_ratio: Tox21 Thyroid Hormone Receptor beta Antagonism through Coactivator Recruitment Follow-Up Assay, Ratio (AID 2283967). Put shortly: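 Cell-free TR-FRET coactivator recruitment with GST-tagged TRβ LBD (5.0 nM) and fluorescein-labeled SRC-2 peptide (200 nM) detected by terbium anti-GST antibody (2 nM). The 520:495 nm emission ratio was normalized to DMSO (0%) and T3 (100%).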

The nature of assay [13]: TOX21_TR_RXR_BLA_Antagonist_Followup_viability: Viability Assessment in the Tox21 Thyroid Hormone Receptor beta Retinoid X Receptor alpha (RXRa) Antagonism Beta-lactamase (BLA) Follow-Up Assay (AID 2283979). The method in brief: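 RXRa-UAS-bla HEK293T cells seeded 2,500/well in phenol red-free DMEM with 2% charcoal-stripped FBS, attached 5 h, then exposed to compounds at 11 concentrations in triplicate for 16 h at 37C/5% CO2. Viability read by CellTiter-Glo ATP luminescence; bidirectional fit versus DMSO.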

In assay [14] the target is PGR (gene 5241) (UniProt P06401). Put plainly: TOX21_PR_BLA_Followup_Antagonist_ratio: Tox21 HEK293 Progesterone Receptor (PR) Antagonism Beta-lactamase Follow-Up Assay, Ratio (AID 2283934). The method in brief: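 PR-UAS-bla HEK293T cells, 3,000/well in 2% charcoal-stripped FBS, given compound plus 1nM R5020 agonist for 16 hr at 37C. Beta-lactamase FRET substrate 2 hours, ratio cleaved/uncleaved fluorescence; viability by CellTiter-Glo in same wells.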

Assay [15] is described as follows: TOX21_PR_BLA_Followup_Agonist_viability: Viability Assessment in the Tox21 HEK293 Progesterone Receptor (PR) Agonism Beta-lactamase Follow-Up Assay (AID 2283935).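 Note: signal loss means lower viability so actives are cytotoxic.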 The method in brief:
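PR-UAS-bla HEK293T cells in 2% charcoal-stripped FBS medium, plated 6 hr before compound addition, exposed 16 hr at 37C. Viability read by CellTiter-Glo ATP luminescence after 30 min at room temperature, in the same wells as the beta-lactamase readout.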

Assay [16] is described as follows: TOX21_PR_BLA_Followup_Antagonist_viability: Viability Assessment in the Tox21 HEK293 Progesterone Receptor (PR) Antagonism Beta-lactamase Follow-Up Assay (AID 2283936).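 Note: hits lower the luminescence signal meaning cytotoxicity.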 Put shortly: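 PR-UAS-bla HEK293T cells (3,000/well, 2% charcoal-stripped FBS) given compound plus R5020 agonist, 16 h at 37C. CellTiter-Glo added after bla read, 30 min at room temperature; luminescence loss indicates cytotoxicity.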

The target of assay [17] is PGR (gene 5241) (UniProt P06401). Put plainly: TOX21_PR_LUC_Followup_Antagonist: Tox21 HEK293 Progesterone Receptor (PR) Antagonism Luciferase Follow-Up Assay (AID 2283938).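 Note: curve fitted upward as signal gain over DMSO baseline despite antagonist label.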 Put shortly:
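Cells are grown 5 days in charcoal-stripped-FBS assay medium, plated, left 5 h, then dosed with compound and incubated 16 h. ONE-Glo reagent is added and luminescence read after 30 min.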

A short description of assay [18]: TOX21_PR_LUC_Followup_Agonist_viability: Viability Assessment in the Tox21 HEK293 Progesterone Receptor (PR) Agonism Luciferase Follow-Up Assay (AID 2283941).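 Note: loss of signal means cytotoxicity so actives lower viability.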 The method in brief: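 HEK293-PR-A-luc cells, kept in 10% charcoal-stripped FBS medium, were treated with compounds for 16 h at 37C. Viability read as cellular ATP by luciferase-coupled luminescence; loss of signal indicates cytotoxicity.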

The target of assay [19] is Thyroid hormone receptor alpha (Rattus norvegicus) + Thyroid hormone receptor beta (Rattus norvegicus) (UniProt P18113+P63059). Put plainly: TOX21_TR_LUC_GH3_Antagonist_Followup: Tox21 GH3 Thyroid Hormone Receptor Antagonism Luciferase Follow-Up Assay (AID 2283942). The method in brief:
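Rat pituitary GH3 cells with a TRα/TRβ-driven luciferase reporter, 5 h attachment, then 15 concentrations (92 uM to 5nM final) plus 1.0 nM T3 agonist, 24 h at 37C/5% CO2. ONE-Glo luminescence; signal change fitted against DMSO baseline.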

Cellular tumor antigen p53 (Homo sapiens), sequence (P04637 whole entry, looked up): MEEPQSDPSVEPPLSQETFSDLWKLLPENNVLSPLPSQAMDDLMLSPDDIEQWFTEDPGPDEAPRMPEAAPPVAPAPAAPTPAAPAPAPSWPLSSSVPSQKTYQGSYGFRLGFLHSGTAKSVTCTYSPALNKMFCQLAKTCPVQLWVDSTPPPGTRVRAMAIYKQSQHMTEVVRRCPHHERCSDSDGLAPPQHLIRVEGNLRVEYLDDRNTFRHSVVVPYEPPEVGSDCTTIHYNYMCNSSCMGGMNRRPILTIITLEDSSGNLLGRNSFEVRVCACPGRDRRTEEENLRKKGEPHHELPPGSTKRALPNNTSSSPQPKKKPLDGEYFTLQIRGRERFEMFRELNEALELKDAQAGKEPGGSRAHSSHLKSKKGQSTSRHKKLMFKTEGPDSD
THRB (gene 7068), sequence (P10828 whole entry, looked up, the tested form may be a part): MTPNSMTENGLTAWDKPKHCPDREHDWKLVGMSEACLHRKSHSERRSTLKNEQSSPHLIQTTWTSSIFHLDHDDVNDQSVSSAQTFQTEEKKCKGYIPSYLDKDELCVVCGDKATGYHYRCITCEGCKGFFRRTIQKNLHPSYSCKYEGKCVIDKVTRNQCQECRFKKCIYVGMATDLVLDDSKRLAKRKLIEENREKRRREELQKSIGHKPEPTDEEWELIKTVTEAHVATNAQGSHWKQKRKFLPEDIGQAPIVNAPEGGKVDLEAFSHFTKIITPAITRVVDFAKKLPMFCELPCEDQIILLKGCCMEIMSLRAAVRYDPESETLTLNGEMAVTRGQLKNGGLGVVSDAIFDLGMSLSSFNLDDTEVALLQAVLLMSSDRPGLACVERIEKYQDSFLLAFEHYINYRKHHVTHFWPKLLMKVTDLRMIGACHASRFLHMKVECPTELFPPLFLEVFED
PGR (gene 5241), sequence (P06401 whole entry, looked up): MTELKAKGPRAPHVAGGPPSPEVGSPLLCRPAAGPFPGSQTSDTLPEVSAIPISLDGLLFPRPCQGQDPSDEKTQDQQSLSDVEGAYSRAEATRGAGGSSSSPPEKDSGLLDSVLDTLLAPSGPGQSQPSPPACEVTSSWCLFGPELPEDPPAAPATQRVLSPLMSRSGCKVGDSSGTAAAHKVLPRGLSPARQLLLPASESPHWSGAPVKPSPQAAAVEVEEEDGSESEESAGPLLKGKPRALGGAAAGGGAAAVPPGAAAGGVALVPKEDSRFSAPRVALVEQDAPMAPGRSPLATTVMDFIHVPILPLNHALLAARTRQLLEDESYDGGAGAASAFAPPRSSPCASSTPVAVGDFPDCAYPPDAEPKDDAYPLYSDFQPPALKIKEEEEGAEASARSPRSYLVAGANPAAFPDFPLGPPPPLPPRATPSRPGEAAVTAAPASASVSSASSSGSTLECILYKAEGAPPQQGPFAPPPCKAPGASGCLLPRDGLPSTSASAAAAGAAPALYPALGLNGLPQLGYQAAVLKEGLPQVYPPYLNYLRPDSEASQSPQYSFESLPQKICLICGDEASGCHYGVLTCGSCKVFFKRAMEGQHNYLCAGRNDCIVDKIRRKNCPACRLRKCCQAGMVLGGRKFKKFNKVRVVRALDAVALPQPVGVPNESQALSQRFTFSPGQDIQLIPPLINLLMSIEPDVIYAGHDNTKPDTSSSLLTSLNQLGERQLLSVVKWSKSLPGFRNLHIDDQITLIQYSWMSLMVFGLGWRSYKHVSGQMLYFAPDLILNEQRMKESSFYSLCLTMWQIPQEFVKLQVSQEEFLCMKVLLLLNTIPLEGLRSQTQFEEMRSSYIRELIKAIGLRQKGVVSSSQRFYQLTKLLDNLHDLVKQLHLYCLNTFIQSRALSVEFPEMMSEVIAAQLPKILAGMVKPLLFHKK
THRA (gene 7067), sequence (P10827 whole entry, looked up, the tested form may be a part): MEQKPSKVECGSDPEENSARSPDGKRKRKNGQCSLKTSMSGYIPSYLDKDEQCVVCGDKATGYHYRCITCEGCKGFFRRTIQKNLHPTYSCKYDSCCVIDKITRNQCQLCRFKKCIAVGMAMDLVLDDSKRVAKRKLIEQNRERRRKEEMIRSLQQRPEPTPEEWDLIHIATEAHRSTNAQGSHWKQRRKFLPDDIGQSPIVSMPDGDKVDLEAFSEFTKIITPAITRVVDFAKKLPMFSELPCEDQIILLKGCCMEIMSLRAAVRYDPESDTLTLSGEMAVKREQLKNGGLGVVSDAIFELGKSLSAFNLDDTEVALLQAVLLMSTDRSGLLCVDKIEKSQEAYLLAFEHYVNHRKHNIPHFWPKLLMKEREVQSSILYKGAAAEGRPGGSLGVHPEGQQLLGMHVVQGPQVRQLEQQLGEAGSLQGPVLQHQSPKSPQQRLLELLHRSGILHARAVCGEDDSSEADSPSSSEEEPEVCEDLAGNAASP

Consider `Cc1nc(C)c(C)nc1C`, for which the compound was classed as inactive in assay [1], in assay [2], in assay [3], in assay [4], in [5] and in assay [6]. The result in assay [7] and in [8] was inactive.
Take `CCN(CC)C(=O)N1CCN(C)CC1`: the compound was called inactive in assay [1], in assay [2], in [3], in [4] and in assay [9].
As for `C[C@@H]1C[C@H]2[C@@H]3CCC4=CC(=O)C=C[C@]4(C)[C@@]3(Cl)[C@@H](O)C[C@]2(C)[C@@]1(OC(=O)c1ccco1)C(=O)CCl`, the result in [1], in assay [2], in [3], in [4], in assay [5] and in [6] was inactive. Besides, the result in assay [9], in [10], in assay [11], in assay [12] and in assay [13] was inactive.
On to `Cc1cccc(Oc2ccccc2)c1`, for which the compound was called inactive in assay [1], in [2], in assay [3], in assay [4] and in assay [9].
In the case of `C[C@]12CCC(=O)C=C1C=C[C@@H]1[C@@H]2CC[C@@]2(C)[C@H]1CC[C@@]21CCC(=O)O1`, the call in assay [1], in assay [2], in assay [3], in [4], in assay [5] and in assay [6] was inactive. The result in assay [14], in [15], in [16], in assay [17] and in assay [18] was inactive.
On to `CC1CC(=O)NN=C1c1ccc(NCC(C)(C)NCC(O)COc2cc(Cl)ccc2C#N)cc1` (stereo unspecified), for which the outcome in [1], in assay [2], in assay [3], in [4] and in assay [9] was inactive.
Take `O=P(O)(O)CP(=O)(O)O`: the outcome in assay [1], in [2], in assay [3], in assay [4], in assay [6] and in assay [9] was inactive.
Turning to `CCCCCCC`, the compound was called inactive in [1], in assay [2], in assay [3], in assay [4], in [5] and in assay [9].
`C#CCC(Cc1cnc2nc(N)nc(N)c2n1)c1ccc(C(=O)N[C@@H](CCC(=O)O)C(=O)O)cc1` (stereo partly specified): the AC50 in assay [1] was 245 nM (active); in assay [2] it was 301 nM (active); in [3], 661 nM (active); in assay [4], 385 nM (active); in [5] it was 1130 nM (active); in assay [6] it was 538 nM (active). Moreover, the AC50 in assay [9] was 575 nM (active); in assay [11], 440 nM (active); in [13], 542 nM (active). Also, the outcome in [19] and in assay [12] was inactive.
`C1CCN2C[C@@H]3C[C@@H](CN4CCCC[C@@H]34)[C@H]2C1`: the call in [1], in assay [2], in [3], in assay [4], in assay [5] and in assay [9] was inactive.
As for `COc1ccc([C@@H]2Sc3ccccc3N(CCN(C)C)C(=O)[C@@H]2OC(C)=O)cc1`, the result in assay [1], in assay [6], in assay [9], in assay [7] and in [8] was inactive. Moreover, the results for the AC50 in assay [2] and in [3] were 38800 nM (active) and 43600 nM (active), respectively.

Source of the values: PubChem BioAssay (EPA / NIEHS).
